Out of some 38,000 compounds screened, about 1,200 (3.2%) showed an effect of 50% or more. The median lay at about -58%. What follows is part of a selection rich in strong results, with near analogues and random picks from the rest.
Each compound was assayed on Plasmodium falciparum (assay: Calibr Malaria Delayed Death Assay SOP). Details: concentration 4.99e-06 (unit not given; other assays of the set use mol/L).
Assay type: functional, organism-based
Parameters: scale not given: in the data most compounds retested in dose-response had high values

Row | SMILES | Percent Effect [%]
1 | Cc1cccc(C2CCCN2S(=O)(=O)N(C)C)n1 (configuration not stated) | -47.51
2 | Cc1c(C(C)NCC2CCCC2)cnn1-c1ccc(F)cc1F (configuration not stated) | 70.86
3 | O=c1[nH]c2cc3c(cc2cc1CN1CCCC1c1ccccn1)CCC3 (configuration not stated) | -51.8
4 | COc1cc(CN2CCCC2)ccc1OC12CCCN(CC1)C2 (configuration not stated) | -168.7
5 | Cc1ccc(CN2CCC3(CC2)CCN(Cc2ccco2)CC3)cc1.O=C(O)C(F)(F)F.O=C(O)C(F)(F)F | 91.42
6 | Cc1nccc(CN2CC[C@H](Oc3cccc(F)c3)[C@@](C)(O)C2)n1 | -32.63
7 | O=c1n(CCNCc2ccc3ccccc3c2)nc2ccccn12 | -86.86
8 | Cc1ncnc2c1CCN(C(=O)Cc1ccccn1)CC2.O=C(O)C(F)(F)F | -129.8
9 | COC(=O)CNC(=O)C(C)Oc1ccccc1C(F)(F)F (configuration not stated) | -63.42
10 | Cc1cccc(CN2C[C@H]3CCC[C@@]3(COCc3csc(C)n3)C2)n1.O=C(O)C(F)(F)F.O=C(O)C(F)(F)F | 81.41
11 | CN(Cc1cc(F)cc2cccnc12)CC1CCN(CCO)CC1 | 84.26
12 | COc1cc(CCC(=O)NC2CCCN(C)C2)ccc1OCC(F)(F)F (configuration not stated) | 27.9
13 | Cc1nc(CNC(=O)Nc2cc(C(F)(F)F)c[nH]c2=O)cs1 | -139.2
14 | CCc1nc2n(n1)CC(NCc1cc(OC)c3c(c1)OCCO3)CC2 (configuration not stated) | -60.23
15 | COc1ccc(-c2nonc2N)cc1 | -30.35
16 | O=C(O)C(F)(F)F.c1cncc(-c2ccc3c(c2)C2(CC3)CCN(c3nncs3)CC2)c1 | 21.42
17 | Cc1nnsc1C(=O)NCc1cccnc1N1CCc2ccccc2C1 | -86.78
18 | CNC(=O)CNC(=O)Nc1cc(-c2ccccc2)ns1 | -97.73
19 | CC(C)(C)C(=O)NCc1nccn1CCc1ccccc1 | 10.03
20 | NC(=O)c1ccc(N2CCCCC2)c(NC(=O)c2cc(Br)ccc2F)c1 | -77.22
21 | CC(=O)N1CCCC(C(=O)NCCc2csc(-c3ccncc3)n2)C1 (configuration not stated) | -77.87
22 | O=C(NCc1cc2n(n1)CCCNC2)c1cn2cc(Cl)ccc2n1 | -49.2
23 | CN(C)[C@@H]1CCN(S(=O)(=O)C2CC2)[C@H]1Cc1ccccc1.O=C(O)C(F)(F)F | 63.58
24 | CN1CCO[C@@H]2CN(S(=O)(=O)c3ccccc3)C[C@@H]2C1.O=C(O)C(F)(F)F | -22.42
25 | Cn1ccnc1NC[C@@H]1CCC[C@@H]2CN(Cc3cccnc3)C[C@@H]21.O=C(O)C(F)(F)F | -26.47
26 | CN1CCN(C(=O)c2cc3sccc3n2Cc2ccccc2F)CC1 | 29.89

Row | SMILES | Percent Effect [%]
27 | COc1ccccc1C(C)NC(=O)NCCC(=O)NC1CCCCC1 (configuration not stated) | -102.7
28 | Cc1ccc(CN2CCC3(CCCN(Cc4ccc(F)c(F)c4)C3)C2)o1 (configuration not stated) | 25.14
29 | CC(C)(C)c1nc(CNC2CCCN(c3cccnn3)C2)no1 (configuration not stated) | 82.54
30 | Cc1ccc2[nH]c(-c3cn(C4CCNCC4)nn3)nc2c1C | 85.1
31 | O=C(COc1coc(CN2CCCC2)cc1=O)Nc1ccc(Cl)c(Cl)c1 | -65.99
32 | Cc1cc(C)c(N(CC(O)CNCc2ccco2)S(C)(=O)=O)c(C)c1.O=C(O)c1ccccc1 (configuration not stated) | 59.67
33 | Cc1ccc2c(n1)N(CCN(C)C)CCN(Cc1c(C)noc1C)C2.O=C(O)C(F)(F)F.O=C(O)C(F)(F)F.O=C(O)C(F)(F)F | 61.92
34 | N#Cc1cccc(S(=O)(=O)N2CC(CC(=O)O)c3ccccc32)c1 (configuration not stated) | -122.6
35 | C[C@@H]1CN(C2(C(=O)N3CCSCC3)Cc3ccccc3C2)C[C@H](C)O1 | -246.9
36 | COCCn1ccnc1C1CCCN(c2cc(OC)nc(N)n2)C1 (configuration not stated) | -62.62
37 | CC1CCN(C(=O)C(C)Oc2ccc3c(c2)OCO3)CC1 (configuration not stated) | -27.65
38 | CCN(C)S(=O)(=O)NCC1(c2cccc(Br)c2)CC1 | -108.3
39 | O=C(Cc1csc(-c2ccco2)n1)N1CCCC1Cn1cccn1 (configuration not stated) | -188.1
40 | COCCn1ccnc1C1CCCN(c2ncnc3c2CCC3)C1 (configuration not stated) | -114.3
41 | COc1nn(C)c2c1CCCN(C(=O)c1cscn1)C2 | -85.03
42 | CCc1cc(C(C)Nc2nc(-c3cccnc3)nc3c2CNC3)on1 (configuration not stated) | -34.82
43 | COc1ccc(NC(=O)c2nc(C)sc2C)cn1 | -37.98
44 | Cc1nnc(NCC2(c3ccccc3)CCC2)c(C#N)c1C | -38.66
45 | COCC1CC2(CCN(C(=O)c3ccco3)CC2)CN1C(C)C.O=C(O)C(F)(F)F (configuration not stated) | 24.38
46 | CC(NC(=O)Cn1ccc2sccc2c1=O)c1ccccc1 (configuration not stated) | -76.67
47 | CCC(=O)N(C)C1CCN(Cc2ncc(C)c(OC)c2C)CC1 | -107.4
48 | CN1CCN(C[C@@H]2OC[C@H]3CN(Cc4ccsc4)CC[C@H]32)CC1.O=C(O)C(F)(F)F.O=C(O)C(F)(F)F.O=C(O)C(F)(F)F | 7.397
49 | CCc1nc(N)nc(N2CCCC3(CCN(C)CC3)CC2)c1C | 75.43
50 | c1ccc(CCCN2CCOC(Cn3cccn3)C2)cc1 (configuration not stated) | -23.01
51 | CCn1cc(CNC(=O)CCc2nnc(-c3ccc(C)s3)o2)cn1 | -44.03
52 | CC1(C)CN(C(CNS(C)(=O)=O)c2ccc(Cl)cc2)CCO1 (configuration not stated) | -25.75
